{"source": "the OligoGym collection"}
{"molecular_target": "TMEM18", "assay": "pooled miR-30 sensor sort-seq; sequence = guide strand", "settings": "shRNA"}
{"sequence": "TAGCTTCGGGAGGACAAGCAGG", "sensor-assay potency score (higher = more potent)": -1.33}
{"sequence": "TCTGTAGTCTGTAGCTTCGGGA", "sensor-assay potency score (higher = more potent)": -0.977}
{"sequence": "TAGACTAAGATGACTAGACACA", "sensor-assay potency score (higher = more potent)": -0.939}
{"sequence": "ATCTGTAGTCTGTAGCTTCGGG", "sensor-assay potency score (higher = more potent)": -0.359}
{"sequence": "TAGTCTGTAGCTTCGGGAGGAC", "sensor-assay potency score (higher = more potent)": -0.482}
{"sequence": "ATAACCACAATGATCATGGCAT", "sensor-assay potency score (higher = more potent)": 0.502}
{"sequence": "TTTCAAACCATGAGTCAGCTGG", "sensor-assay potency score (higher = more potent)": 0.141}
{"sequence": "TATATTTATAATTAGTACTAGT", "sensor-assay potency score (higher = more potent)": -0.393}
{"sequence": "TATTTAAATAAAACAACGGTTT", "sensor-assay potency score (higher = more potent)": -1.16}
{"sequence": "TATAGAAATGAACATCCCCCTG", "sensor-assay potency score (higher = more potent)": -1.12}
{"sequence": "TATTTCGAAAATAATCTCCAGT", "sensor-assay potency score (higher = more potent)": -0.177}
{"sequence": "ATAATCTCCAGTTCATCGCAGC", "sensor-assay potency score (higher = more potent)": -0.328}
{"molecular_target": "TMEM200C", "assay": "pooled miR-30 sensor sort-seq; sequence = guide strand", "settings": "shRNA"}
{"sequence": "TCCAGTTCTTCTTCTACCCCTA", "sensor-assay potency score (higher = more potent)": -0.433}
{"sequence": "AATCATGATGAGTTTCTCCTTG", "sensor-assay potency score (higher = more potent)": -0.235}
{"sequence": "ATTTTGGTCTTCTTGTCCCGGT", "sensor-assay potency score (higher = more potent)": -0.495}
{"sequence": "TTTTGGTCTTCTTGTCCCGGTT", "sensor-assay potency score (higher = more potent)": -1.07}
{"sequence": "TTGGCTTTCCGCTTGCGCTTGG", "sensor-assay potency score (higher = more potent)": 0.0739}
{"sequence": "TTGTAAACTGCCTCTGCACCGG", "sensor-assay potency score (higher = more potent)": -0.336}
{"sequence": "TTGAGCTTGTCAGAGTGCAGGT", "sensor-assay potency score (higher = more potent)": 0.387}
{"sequence": "TTCTTGTCCCGGTTCTCGTGGA", "sensor-assay potency score (higher = more potent)": -0.413}
{"sequence": "TTGACCAGCTACTGCGTCCAAG", "sensor-assay potency score (higher = more potent)": -1.14}
{"sequence": "TTTCACCACCACCACGTCGTTC", "sensor-assay potency score (higher = more potent)": -1.27}
{"sequence": "TTTGCTGCCACTGCTACTGCTG", "sensor-assay potency score (higher = more potent)": -0.287}
{"sequence": "TTGCGCTTGGGTATCTGGCTTG", "sensor-assay potency score (higher = more potent)": -0.405}
